From PubChem BioAssay (NCATS) come the findings set out here.

The nature of experiment [1]: qHTS profiling of the MIPE4 collection as inhibitors of Plasmodium falciparum (3D7) proliferation (AID 743344).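 Also: scaled between DMSO vehicle wells and 0.29 µM artemisinin as full inhibition.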 The settings on record: P. falciparum 3D7 in erythrocytes, SYBR Green DNA fluorescence, 72 h; at 28.5 µM unless noted. In outline:
(§1)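 Erythrocytes infected with P. falciparum (0.3% parasitemia, 2.5% hematocrit) incubated with compounds 72 h at 37 C, 5% CO2. Lysis with saponin/Triton buffer containing SYBR Green I, overnight at room temperature in the dark; DNA fluorescence (485/535 nm) normalised to 0.29 uM artemisinin and DMSO.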
(In general: In qHTS, concentration-response curves come from the screen itself.)

Experiment [2] in a line: qHTS profiling of the MIPE4 collection as inhibitors of Plasmodium falciparum (DD2) proliferation (AID 743345). The settings on record: P. falciparum Dd2 in erythrocytes, SYBR Green DNA, 72 h; at 28.5 µM unless noted. In a few lines:
as §1

Experiment [3] is described as follows: qHTS profiling of the MIPE4 collection as inhibitors of Plasmodium falciparum (DD2) proliferation (Rep 2) (AID 743346). The settings on record: P. falciparum Dd2 in erythrocytes, SYBR Green DNA, 72 h; at 28.5 µM unless noted. In outline: as §1
A short description of experiment [4]: qHTS profiling of the MIPE4 collection as inhibitors of Plasmodium falciparum (HB3) proliferation (AID 743347).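 Also: plate controls were DMSO vehicle wells for no effect and artemisinin wells for full effect.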 The settings on record: P. falciparum HB3 in erythrocytes, SYBR Green DNA, 72 h; at 28.5 µM unless noted. In outline: as §1
The nature of experiment [5]: High-throughput drug toxicity screening in the BPDCN cell line Gen2.2 (AID 1224824).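 Also: cells exposed to compounds for 48 h before reading.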 The following applies: Gen2.2 BPDCN cells; at 45.8 µM (top of the series) unless noted. In a few lines: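 CellTiter-Glo luminescence after 48 h compound exposure of Gen2.2 cells; percent activity set with DMSO as 100% and bortezomib (9.2 uM final) as 0%. Cells seeded at 500 per well, RPMI + 10% FBS, 37 °C.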

The structures appear in SMILES notation.

`O[C@@H](CNC[C@H](O)[C@H]1CCc2cc(F)ccc2O1)[C@@H]1CCc2cc(F)ccc2O1` registered a parasite growth, % of DMSO control in experiment [1] of 6.58%. Also, the parasite growth remaining, % of DMSO control (lower = more inhibition) in experiment [2] was determined as 8.23%. For the same compound, the parasite growth, % of control (lower = inhibition) in experiment [3] was 19.2%. In experiment [4], this compound came in with a growth, % of control of 8.28%. Besides, the cell viability, % of control (lower = more cytotoxic) in experiment [5] was found to be 4.81%.
Regarding `O=S(=O)(O)CCS`, the parasite growth, % of DMSO control in experiment [1] worked out at 87.9%. Also, in experiment [2], the parasite growth remaining, % of DMSO control (lower = more inhibition) turned out to be 108%. For the same compound, in experiment [3], the parasite growth, % of control (lower = inhibition) was determined as 78.8%. Further, the growth, % of control in experiment [4] was 66.6%. The cell viability, % of control (lower = more cytotoxic) in experiment [5] was determined as 25.9%.
`COc1cc2ncnc(Nc3cccc(Cl)c3)c2cc1OC` displayed a parasite growth, % of DMSO control in experiment [1] of 8.74%. Also, in experiment [2], the parasite growth remaining, % of DMSO control (lower = more inhibition) turned out to be 27%. In experiment [3], the parasite growth, % of control (lower = inhibition) is 24.1%. In addition, the growth, % of control in experiment [4] came out at 4.11%. Further, in experiment [5], the cell viability, % of control (lower = more cytotoxic) was 115%.
The matching figures for `CC(C(=O)O)c1ccc2c(c1)CC(=O)c1ccccc1S2` (configuration not stated): 69.8%, 92.6%, 187%, 97.8% and 113%.
For the compound `CN(C)CCc1c[nH]c2ccc(CS(=O)(=O)N3CCCC3)cc12`, in experiment [1], the parasite growth, % of DMSO control was determined as 94.3%. In experiment [2], the parasite growth remaining, % of DMSO control (lower = more inhibition) was found to be 92.8%. Further, the parasite growth, % of control (lower = inhibition) in experiment [3] came to 86.7%. The compound also yielded a growth, % of control in experiment [4] of 70.4%. Also, in experiment [5], the cell viability, % of control (lower = more cytotoxic) worked out at 25%.
Consider `NS(=O)(=O)c1cc2c(cc1Cl)NC(C(Cl)Cl)NS2(=O)=O` (configuration not stated), for which the parasite growth, % of DMSO control in experiment [1] is 84.2%. For the same compound, the parasite growth remaining, % of DMSO control (lower = more inhibition) in experiment [2] was 86.3%. Moreover, in experiment [3], the parasite growth, % of control (lower = inhibition) was determined as 65%. The growth, % of control in experiment [4] was 60.5%. Also, the cell viability, % of control (lower = more cytotoxic) in experiment [5] is 43.4%.
In the case of `CC1=C(C(=O)O)N2C(=O)[C@@H](NC(=O)C(N)c3ccccc3)[C@H]2SC1` (some centres not stated), the parasite growth, % of DMSO control in experiment [1] was determined as 101%. In experiment [2], the parasite growth remaining, % of DMSO control (lower = more inhibition) was found to be 95.4%. For the same compound, the parasite growth, % of control (lower = inhibition) in experiment [3] is 151%. This compound also returned a growth, % of control in experiment [4] of 108%. Besides, in experiment [5], the cell viability, % of control (lower = more cytotoxic) is 114%.
Take `CNS(=O)(=O)CCc1ccc2[nH]cc(C3CCN(C)CC3)c2c1`: in experiment [2], the parasite growth remaining, % of DMSO control (lower = more inhibition) was found to be 87.2%. Besides, the parasite growth, % of control (lower = inhibition) in experiment [3] came to 92.8%. For the same compound, in experiment [4], the growth, % of control was 92.7%. For the same compound, the cell viability, % of control (lower = more cytotoxic) in experiment [5] came to 238%.
`CNCC[C@H](Oc1cccc2ccccc12)c1cccs1`: the parasite growth remaining, % of DMSO control (lower = more inhibition) in experiment [2] amounted to 7.89%. The parasite growth, % of control (lower = inhibition) in experiment [3] was found to be 14.2%. In experiment [4], the growth, % of control was 3.44%. Besides, the cell viability, % of control (lower = more cytotoxic) in experiment [5] stood at 8.39%.
The matching figures for `Cn1nnc2c(C(N)=O)ncn2c1=O`: 86.5%, 120%, 98.2% and 79.7%.
On to `CN(Cc1cc(Br)cc(Br)c1N)C1CCCCC1`, for which the parasite growth remaining, % of DMSO control (lower = more inhibition) in experiment [2] amounted to 113%. In experiment [3], the parasite growth, % of control (lower = inhibition) stood at 25.7%. Further, in experiment [4], the growth, % of control is 62.3%. For the same compound, the cell viability, % of control (lower = more cytotoxic) in experiment [5] was determined as 226%.
For the compound `O=C(O)C1CCCN(CCC=C(c2ccccc2)c2ccccc2)C1` (configuration not stated), the parasite growth remaining, % of DMSO control (lower = more inhibition) in experiment [2] stood at 103%. Moreover, the parasite growth, % of control (lower = inhibition) in experiment [3] worked out at 72.1%. For the same compound, the cell viability, % of control (lower = more cytotoxic) in experiment [5] turned out to be 145%.
In the case of `CCOC(=O)c1ccc(OC(=O)CCCCCN=C(N)N)cc1`, the parasite growth remaining, % of DMSO control (lower = more inhibition) in experiment [2] is 89.5%. Besides, the parasite growth, % of control (lower = inhibition) in experiment [3] came to 118%. This compound had a growth, % of control in experiment [4] of 80.6%. The cell viability, % of control (lower = more cytotoxic) in experiment [5] was 186%.
Take `CC(C)(C#N)c1cc(Cn2cncn2)cc(C(C)(C)C#N)c1`: the parasite growth remaining, % of DMSO control (lower = more inhibition) in experiment [2] amounted to 91.9%. Besides, the parasite growth, % of control (lower = inhibition) in experiment [3] came to 88.7%. The cell viability, % of control (lower = more cytotoxic) in experiment [5] was 47%.
As for `O=C(O)c1cccnc1`, the parasite growth, % of DMSO control in experiment [1] was 91.9%. Also, the parasite growth, % of control (lower = inhibition) in experiment [3] was 95.2%. The cell viability, % of control (lower = more cytotoxic) in experiment [5] is 127%.
As to `CC(C)(C)C(=O)OCOP(=O)(COCCn1cnc2c(N)ncnc21)OCOC(=O)C(C)(C)C`, the parasite growth remaining, % of DMSO control (lower = more inhibition) in experiment [2] amounted to 96.8%. Besides, the parasite growth, % of control (lower = inhibition) in experiment [3] came out at 97.4%. Further, in experiment [5], the cell viability, % of control (lower = more cytotoxic) was found to be 3.53%.
